Records with an inconclusive call do not appear. Activity calls are given as the source filed them. Unless noted, calls come from the whole dose curve; as a rule, active = well fitted curve in either direction with a large enough effect (not every such curve was filed as active); inconclusive = small, poorly fitted or top-dose-only effect, or another doubt; inactive = flat fitted curve, though single readings scatter.
Legend:
[1] = AP1 Signaling Pathway (AID 357); conditions: ME-180 AP-1-bla reporter, EGF-induced, beta-lactamase ratio, 5 h; at 17.2 µM (top of the series) unless noted;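 note: ME-180 reporter cells stimulated with EGF at its EC50 level; % is set by controls: 0 for no effect and ±100 for the full control effect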
Outline: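 Titration-series screen for positive or negative modulators of EC50 EGF-induced signaling in ME-180 cells carrying an AP-1-driven beta-lactamase reporter. After 5 hours at 37 degrees Celsius, CCF4 460nm/530nm emission ratio gave %Activity; AC50 values derived.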

[2] = target: Cytochrome P450 1A2 (Homo sapiens) (UniProt P05177); experiment: p450-cyp1a2 (AID 410; calls by dose curve; note: potency is the fitted concentration of half-maximal effect;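 for activity change, negative = inhibition: -100% = full effect of reference inhibitor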)
Sequence of Cytochrome P450 1A2 (Homo sapiens) (P05177 whole entry, looked up): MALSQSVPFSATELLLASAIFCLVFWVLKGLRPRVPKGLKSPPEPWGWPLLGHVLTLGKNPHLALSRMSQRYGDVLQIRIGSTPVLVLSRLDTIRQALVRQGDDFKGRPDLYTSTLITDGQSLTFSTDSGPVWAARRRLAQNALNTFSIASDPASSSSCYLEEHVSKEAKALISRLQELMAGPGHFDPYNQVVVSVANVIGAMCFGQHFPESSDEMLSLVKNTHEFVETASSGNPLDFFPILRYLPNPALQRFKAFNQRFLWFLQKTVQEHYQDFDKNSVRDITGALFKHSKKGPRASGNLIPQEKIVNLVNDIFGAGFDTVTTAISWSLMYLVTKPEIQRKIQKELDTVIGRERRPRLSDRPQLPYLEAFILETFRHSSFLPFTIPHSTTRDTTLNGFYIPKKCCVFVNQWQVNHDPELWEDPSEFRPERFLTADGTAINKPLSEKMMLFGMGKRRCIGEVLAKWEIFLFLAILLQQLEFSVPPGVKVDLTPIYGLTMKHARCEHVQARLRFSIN
Outline: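 Luminescent readout of luciferin formed from Luciferin-ME by human CYP1A2; data normalized against complete inhibition by 57 uM furafylline. Enzyme 20nM, substrate 100uM at Km, 100mM KPO4 buffer, 60 min reaction at room temperature.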

[3] = Stat Signaling Pathway (AID 446);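 note: ME-180 cervical cancer cells given 40 pM IL-6 alongside compound; SIE-controlled beta-lactamase reporter measured as 460/530 nm FRET emission ratio; % is set by controls: 0 for no effect and ±100 for the full control effect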
Outline: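 Screening format detects activators and inhibitors alike: ME-180 SIE-bla cells stimulated at 40 pM IL-6 for 5 hrs with compound, then dual-emission beta-lactamase read at 405 nm excitation.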

[4] = target: Glucocorticoid receptor (Homo sapiens) (UniProt P04150); experiment: GR-GFP Redistribution (AID 450;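 active = compounds whose dose series gives a full or clear partial fitted curve of increased nuclear translocation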; note: potency is the fitted concentration of half-maximal effect); conditions: U2OS GR-GFP nuclear translocation, laser cytometry, 2 h
Sequence of Glucocorticoid receptor (Homo sapiens) (P04150 whole entry, looked up, the tested form may be a part): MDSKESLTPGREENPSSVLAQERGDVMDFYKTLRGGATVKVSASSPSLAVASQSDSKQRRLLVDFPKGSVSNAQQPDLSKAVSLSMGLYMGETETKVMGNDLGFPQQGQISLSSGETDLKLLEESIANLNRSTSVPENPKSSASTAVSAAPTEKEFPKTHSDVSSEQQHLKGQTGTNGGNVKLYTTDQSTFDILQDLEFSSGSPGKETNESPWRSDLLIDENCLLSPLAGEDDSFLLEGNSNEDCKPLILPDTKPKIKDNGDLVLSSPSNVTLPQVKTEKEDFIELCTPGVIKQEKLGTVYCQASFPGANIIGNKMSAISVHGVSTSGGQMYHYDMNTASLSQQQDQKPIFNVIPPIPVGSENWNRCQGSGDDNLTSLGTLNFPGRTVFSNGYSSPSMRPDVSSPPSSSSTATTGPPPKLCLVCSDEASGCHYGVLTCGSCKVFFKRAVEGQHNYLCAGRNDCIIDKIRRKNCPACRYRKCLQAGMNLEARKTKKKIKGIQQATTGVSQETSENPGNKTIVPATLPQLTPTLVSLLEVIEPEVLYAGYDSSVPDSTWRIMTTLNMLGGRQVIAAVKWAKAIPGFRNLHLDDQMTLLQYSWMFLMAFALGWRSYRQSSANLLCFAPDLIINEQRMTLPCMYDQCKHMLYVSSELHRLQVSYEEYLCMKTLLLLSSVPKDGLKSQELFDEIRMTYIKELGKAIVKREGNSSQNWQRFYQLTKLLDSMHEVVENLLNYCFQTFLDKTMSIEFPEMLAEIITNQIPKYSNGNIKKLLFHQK

[5] = target: Mitogen-activated protein kinase 10 (Mus musculus) (UniProt Q61831); experiment: JNK3 AlphaScreen Assay (AID 530);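 note: kinase came from lysate of stimulated human HepG2 cells; signal reports phosphorylation of biotinylated GST-cJun 1-79 at Ser73 with 10 µM ATP; % is set by controls: 0 for no effect and ±100 for the full control effect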
Outline: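 Compound titrations were preincubated 15 minutes at room temperature with substrate, antibody and pre-activated JNK3-containing HepG2 lysate. Reactions were started with 10 uM ATP and stopped with EDTA-containing bead buffer for AlphaScreen detection.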

[6] = NFAT Signaling Pathway (AID 444); conditions: Jurkat NFAT-bla M1, carbachol, beta-lactamase ratio, 5 h; at 17.2 µM (top of the series) unless noted;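 note: carbachol stimulus at about its EC50 of 1 µM final; % is set by controls: 0 for no effect and ±100 for the full control effect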
Outline: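 Read-out: CCF4 FRET ratio (460 nm/530 nm) after 1 h RT dye loading, used for %activity and AC50 from titration series. Cells: Jurkat NFAT-β-lactamase/M1 line, treated with compound plus 1 uM carbachol for 5 h, 37 °C.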

[7] = target: Glucocorticoid receptor (Homo sapiens) (UniProt P04150); experiment: GR-EFC Redistribution (AID 451; calls by dose curve; note: potency is the fitted concentration of half-maximal effect); conditions: CHO-K1 GR-EFC translocation, beta-gal luminescence, 2 h
Outline: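 Translocation of GR-ED fusion to nuclear EA restores b-gal, read by luminescence after 1 h room-temperature detection. Engineered CHO-K1 biosensor cells, 1,000/well, exposed 2 h at 37 C to titrations up to 46 uM final.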

[8] = target: 3',5'-cyclic-AMP phosphodiesterase 4B (Homo sapiens) (UniProt Q07343); experiment: qHTS Assay for Inhibitors of PDE-IV (AID 607; active = well fitted activation curve with a large enough effect in the main read-out, with a control signal flat, not every such curve was filed as active; note: % of control where 0% means no effect)
Sequence of 3',5'-cyclic-AMP phosphodiesterase 4B (Homo sapiens) (Q07343 whole entry, looked up): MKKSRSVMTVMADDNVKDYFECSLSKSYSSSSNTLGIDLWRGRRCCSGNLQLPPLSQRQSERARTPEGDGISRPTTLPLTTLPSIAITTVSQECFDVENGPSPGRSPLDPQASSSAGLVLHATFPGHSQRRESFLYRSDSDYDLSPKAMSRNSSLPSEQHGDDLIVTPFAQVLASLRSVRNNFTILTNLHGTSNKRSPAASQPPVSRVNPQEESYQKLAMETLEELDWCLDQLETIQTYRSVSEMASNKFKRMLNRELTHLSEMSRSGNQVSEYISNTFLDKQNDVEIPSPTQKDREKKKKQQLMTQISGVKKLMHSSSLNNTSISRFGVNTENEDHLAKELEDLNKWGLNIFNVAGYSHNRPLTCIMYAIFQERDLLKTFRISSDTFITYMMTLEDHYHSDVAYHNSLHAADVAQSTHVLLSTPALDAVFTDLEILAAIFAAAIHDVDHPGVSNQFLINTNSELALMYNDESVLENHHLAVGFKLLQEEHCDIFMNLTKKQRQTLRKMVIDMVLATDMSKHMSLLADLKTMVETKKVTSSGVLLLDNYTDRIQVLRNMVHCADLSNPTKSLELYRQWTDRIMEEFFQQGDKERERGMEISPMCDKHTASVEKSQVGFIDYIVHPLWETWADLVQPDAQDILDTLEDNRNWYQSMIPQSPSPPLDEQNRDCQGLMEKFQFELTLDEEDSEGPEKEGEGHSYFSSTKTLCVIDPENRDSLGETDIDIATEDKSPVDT
Outline: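 The readout is membrane depolarisation from a cAMP-sensing CNG channel, detected with a potential dye at ex 535/em 590. Cells were HEK293-derived (endogenous PDE-IV) at 1000 cells/well, titrated up to 22.9 uM final.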

[9] = target: Guanine nucleotide-binding protein G(i) subunit alpha-1 (Homo sapiens) (UniProt P63096); experiment: qHTS Assay for Inhibitors of RGS12 GoLoco Motif Activity (Green Fluorophore) (AID 879; active = well fitted curve in the direction sought with a large enough effect; an effect the other way counts as inactive or inconclusive;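 note: 0% = labeled peptide with Gαi1 and full inhibition = labeled peptide alone without protein; negative values mean loss of peptide binding seen as reduced polarization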)
Outline: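 Fluorescence polarization assay: 50 nM Gαi1 with 10 nM FITC-labeled RGS12 GoLoco peptide in 10 mM Tris pH 7.5, 150 mM NaCl, 0.1 mM GDP, 0.05% NP40, 10 min at room temperature with compound.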

[10] = target: Cytochrome P450 2D6 (Homo sapiens) (UniProt P10635); experiment: qHTS Assay for Inhibitors and Substrates of Cytochrome P450 2D6 (AID 891; active = well fitted curve in the direction sought with a large enough effect; an effect the other way counts as inactive or inconclusive; note: nearly all actives have a fitted effect of over 60% in size; note: potency is the fitted concentration of half-maximal effect)
Sequence of Cytochrome P450 2D6 (Homo sapiens) (P10635 whole entry, looked up): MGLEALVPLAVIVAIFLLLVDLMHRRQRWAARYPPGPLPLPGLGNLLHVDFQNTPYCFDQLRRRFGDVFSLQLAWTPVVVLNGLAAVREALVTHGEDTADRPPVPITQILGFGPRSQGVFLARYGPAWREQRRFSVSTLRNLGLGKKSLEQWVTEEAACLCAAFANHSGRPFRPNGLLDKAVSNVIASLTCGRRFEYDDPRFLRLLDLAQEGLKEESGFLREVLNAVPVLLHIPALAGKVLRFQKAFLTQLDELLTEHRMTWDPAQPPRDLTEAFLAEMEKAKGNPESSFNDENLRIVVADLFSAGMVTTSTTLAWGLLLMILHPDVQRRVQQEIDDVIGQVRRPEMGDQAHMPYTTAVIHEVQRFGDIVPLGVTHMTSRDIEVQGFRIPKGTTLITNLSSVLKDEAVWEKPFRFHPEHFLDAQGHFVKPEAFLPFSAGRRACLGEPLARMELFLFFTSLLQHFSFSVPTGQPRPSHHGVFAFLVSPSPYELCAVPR
Outline: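 Human CYP2D6 (5 nM) with 30 uM Luciferin-ME EGE (at Km) in 100 mM KPO4, compound preincubated 10 min, then NADPH regeneration system for 60 min at room temperature. Luciferin read by luminescence; normalized to 1.43 uM quinidine.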

[11] = qHTS Assay for Identification of Small Molecule Antagonists for NFkB Signaling Pathway (AID 895; active = well fitted inhibition curve with a large enough effect in the signal ratio, with a control signal flat, not every such curve was filed as active; the % refers to the signal ratio; note: potency is the fitted concentration of half-maximal effect)
Outline: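 Beta-lactamase reporter read-out (460 and 530 nm emission ratio, 405 nm excitation, 2 hrs substrate loading RT) after 5 hr stimulation with 10 pM TNF alpha in compound-treated NFkB-bla ME-180 cells in low-serum medium.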

[12] = qHTS Assay for Identification of Small Molecule Agonists for Thrombopoietin (TPO) Signaling Pathway (AID 917; active = well fitted curve in the direction sought with a large enough effect; an effect the other way counts as inactive or inconclusive; note: % is set by controls: 0 for no effect and ±100 for the full control effect)
Outline: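 Murine Ba/F3 cells stably expressing human TPO receptor and a Glycoprotein IIb promoter–luciferase reporter were IL-3-starved overnight, then treated with compounds plus TPO (26 pM final, its EC50) for 24 hrs at 37 C; luminescence was read.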

[13] = target: Pyruvate kinase PKM (Homo sapiens) (UniProt P14618); experiment: qHTS Assay for Activators of Human Muscle Pyruvate Kinase (AID 954; active = well fitted curve in the direction sought with a large enough effect, not every such curve was filed as active;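 note: 0% = uninhibited enzyme and -100% = no enzyme or full thiadiazolimine inhibition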)
Outline: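 Reaction: 0.1 nM purified PKM2 with 0.5 mM phosphoenolpyruvate and 0.1 mM ADP, room temperature, 1 h. Readout: luciferase-based ATP luminescence after stop reagent. Activators judged against a 0.3 nM enzyme column.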

[14] = target: Alpha-galactosidase (Coffea arabica) (UniProt Q42656); experiment: Counterscreen for Glucocerebrosidase Inhibitors: qHTS Assay for Coffee Bean alpha-Galactosidase at pH 4.5 (AID 957; active = well fitted curve in the direction sought with a large enough effect; an effect the other way counts as inactive or inconclusive;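 note: plate controls were enzyme alone for no effect and no enzyme for full effect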)
Sequence of Alpha-galactosidase (Coffea arabica) (Q42656 whole entry, looked up): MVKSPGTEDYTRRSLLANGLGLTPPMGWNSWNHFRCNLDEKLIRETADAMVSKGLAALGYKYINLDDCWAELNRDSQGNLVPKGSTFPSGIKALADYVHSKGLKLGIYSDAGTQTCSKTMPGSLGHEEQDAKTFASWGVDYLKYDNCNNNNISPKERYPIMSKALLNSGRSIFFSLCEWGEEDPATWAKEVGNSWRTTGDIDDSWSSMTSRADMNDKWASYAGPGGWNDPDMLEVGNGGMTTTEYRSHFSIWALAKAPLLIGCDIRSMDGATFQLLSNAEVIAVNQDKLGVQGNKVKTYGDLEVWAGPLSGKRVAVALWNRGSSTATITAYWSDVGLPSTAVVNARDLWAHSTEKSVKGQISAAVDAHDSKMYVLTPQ
Outline: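 Coffee bean alpha-galactosidase 2 nM, substrate 4-MU-alpha-Gal 80 uM, pH 4.5 citrate/Tween-20, 20 min RT. Cpd titration 0.7 nM–77 uM. Stop pH 10, fluorescence 365/440 nm; Hill-equation AC50.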

[15] = target: Alpha-galactosidase A (Homo sapiens) (UniProt P06280); experiment: Counterscreen for Glucocerebrosidase Inhibitors: qHTS Assay for Human alpha-Galactosidase at pH 4.5 (AID 992; active = well fitted curve in the direction sought with a large enough effect; an effect the other way counts as inactive or inconclusive; note: 0% is about no effect)
Sequence of Alpha-galactosidase A (Homo sapiens) (P06280 whole entry, looked up): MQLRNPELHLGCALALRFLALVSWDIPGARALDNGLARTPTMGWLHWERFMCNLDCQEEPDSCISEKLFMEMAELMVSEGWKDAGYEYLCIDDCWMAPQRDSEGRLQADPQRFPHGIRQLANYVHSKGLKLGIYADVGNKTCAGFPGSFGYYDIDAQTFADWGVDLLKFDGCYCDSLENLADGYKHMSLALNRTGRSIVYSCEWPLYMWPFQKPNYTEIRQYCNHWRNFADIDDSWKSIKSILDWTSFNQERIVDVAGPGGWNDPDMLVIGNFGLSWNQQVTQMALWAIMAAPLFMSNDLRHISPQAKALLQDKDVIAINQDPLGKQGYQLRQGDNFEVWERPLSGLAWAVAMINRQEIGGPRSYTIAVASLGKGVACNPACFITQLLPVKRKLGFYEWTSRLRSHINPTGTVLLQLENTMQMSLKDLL
Outline: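 Concentration-response curves (0.7 nM to 77 uM final) were modeled with the Hill equation to give AC50. Reactions: 2 nM enzyme, 80 uM fluorogenic alpha-galactoside, pH 4.5 citric acid buffer, 20 min, room temperature.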

[16] = target: alpha-glucosidase (Oryza sativa, rice) (UniProt Q653V4); experiment: Counterscreen for Glucocerebrosidase Inhibitors: qHTS Assay for Rice alpha-Glucosidase at pH 5.0 (AID 997; active = well fitted curve in the direction sought with a large enough effect; an effect the other way counts as inactive or inconclusive;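 note: 0% = full activity with enzyme and -100% = basal without enzyme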)
Outline: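 Rice alpha-glucosidase (4 nM final) with 400 uM 4-methylumbelliferyl-alpha-D-glucopyranoside in citrate buffer pH 5.0, 20 min at room temperature, stopped at pH 10; fluorescence 365/440 nm, compounds 0.7 nM–77 uM, AC50 from Hill fits.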

[17] = target: Alpha-galactosidase (Coffea arabica) (UniProt Q42656); experiment: Counterscreen for Glucocerebrosidase Inhibitors: qHTS Assay for Coffee Bean alpha-Galactosidase at pH 5.9 (AID 998; active = well fitted curve in the direction sought with a large enough effect; an effect the other way counts as inactive or inconclusive;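 note: plate controls were uninhibited enzyme for no effect and no-enzyme basal signal for full effect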)
Outline: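 Compounds were titrated from 0.7 nM to 77 uM against green coffee bean alpha-galactosidase (2 nM) using 80 uM fluorogenic 4-methylumbelliferyl substrate. After 20 min at room temperature, reactions were stopped at pH 10 and read by fluorescence.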

[18] = target: Cytochrome P450 2C9 (Homo sapiens) (UniProt P11712); experiment: qHTS Assay for Inhibitors and Substrates of Cytochrome P450 2C9 (AID 883; active = well fitted curve in the direction sought with a large enough effect; an effect the other way counts as inactive or inconclusive; note: % is set by controls: 0 for no effect and ±100 for the full control effect; nearly all actives have a fitted effect of over 60% in size)
Sequence of Cytochrome P450 2C9 (Homo sapiens) (P11712 whole entry, looked up): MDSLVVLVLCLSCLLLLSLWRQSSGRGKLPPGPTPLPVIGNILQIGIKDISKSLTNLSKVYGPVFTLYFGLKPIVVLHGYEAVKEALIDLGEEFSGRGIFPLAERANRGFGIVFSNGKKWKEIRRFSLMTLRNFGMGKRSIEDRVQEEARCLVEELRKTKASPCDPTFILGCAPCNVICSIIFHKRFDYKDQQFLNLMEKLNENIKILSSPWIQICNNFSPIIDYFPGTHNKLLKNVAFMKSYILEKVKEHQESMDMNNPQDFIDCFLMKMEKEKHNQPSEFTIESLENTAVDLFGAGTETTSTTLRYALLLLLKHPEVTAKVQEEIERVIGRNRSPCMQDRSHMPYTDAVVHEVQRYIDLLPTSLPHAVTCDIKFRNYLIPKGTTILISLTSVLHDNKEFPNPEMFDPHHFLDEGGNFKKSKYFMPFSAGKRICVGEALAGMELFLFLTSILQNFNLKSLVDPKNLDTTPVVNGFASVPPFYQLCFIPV
Outline: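 Luminescent read-out of deoxyluciferin hydroxylation, normalized to 57uM sulphaphenazole (AC100). Reaction: 10nM enzyme, 100uM Luciferin-H (equal to KM), 25mM KPO4, 10 min compound preincubation, then 60 min with NADPH regeneration, both at 37C.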

[19] = target: Cytochrome P450 2C19 (Homo sapiens) (UniProt P33261); experiment: qHTS Assay for Inhibitors and Substrates of Cytochrome P450 2C19 (AID 899; active = well fitted curve in the direction sought with a large enough effect; an effect the other way counts as inactive or inconclusive; note: % is set by controls: 0 for no effect and ±100 for the full control effect; nearly all actives have a fitted effect of over 60% in size)
Sequence of Cytochrome P450 2C19 (Homo sapiens) (P33261 whole entry, looked up): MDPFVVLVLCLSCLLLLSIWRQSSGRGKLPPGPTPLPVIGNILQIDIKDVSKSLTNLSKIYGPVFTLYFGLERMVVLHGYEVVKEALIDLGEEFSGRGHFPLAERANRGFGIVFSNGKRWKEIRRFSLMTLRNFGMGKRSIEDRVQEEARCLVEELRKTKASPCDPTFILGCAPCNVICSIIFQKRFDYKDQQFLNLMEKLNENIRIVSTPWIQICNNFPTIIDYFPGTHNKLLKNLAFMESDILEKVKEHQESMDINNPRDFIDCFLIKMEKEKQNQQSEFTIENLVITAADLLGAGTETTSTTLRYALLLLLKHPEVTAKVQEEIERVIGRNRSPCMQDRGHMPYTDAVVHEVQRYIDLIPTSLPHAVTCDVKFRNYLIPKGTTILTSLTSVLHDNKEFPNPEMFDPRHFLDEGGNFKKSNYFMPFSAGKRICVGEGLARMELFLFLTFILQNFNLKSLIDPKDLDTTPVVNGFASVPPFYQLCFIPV
Outline: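 Luminescence readout of luciferin formed from 10uM Luciferin-H EGE (KM level) by 5 nM CYP2C19 in 50mM KPO4. 60 min NADPH-driven reaction at 37C after 10 min compound preincubation; data scaled to 57uM ketoconazole inhibition.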

[20] = target: Cytochrome P450 3A4 (Homo sapiens) (UniProt P08684); experiment: qHTS Assay for Activators of Cytochrome P450 3A4 (AID 885; active = well fitted curve in the direction sought with a large enough effect; an effect the other way counts as inactive or inconclusive; note: nearly all actives have a fitted effect of over 65% in size)
Sequence of Cytochrome P450 3A4 (Homo sapiens) (P08684 whole entry, looked up): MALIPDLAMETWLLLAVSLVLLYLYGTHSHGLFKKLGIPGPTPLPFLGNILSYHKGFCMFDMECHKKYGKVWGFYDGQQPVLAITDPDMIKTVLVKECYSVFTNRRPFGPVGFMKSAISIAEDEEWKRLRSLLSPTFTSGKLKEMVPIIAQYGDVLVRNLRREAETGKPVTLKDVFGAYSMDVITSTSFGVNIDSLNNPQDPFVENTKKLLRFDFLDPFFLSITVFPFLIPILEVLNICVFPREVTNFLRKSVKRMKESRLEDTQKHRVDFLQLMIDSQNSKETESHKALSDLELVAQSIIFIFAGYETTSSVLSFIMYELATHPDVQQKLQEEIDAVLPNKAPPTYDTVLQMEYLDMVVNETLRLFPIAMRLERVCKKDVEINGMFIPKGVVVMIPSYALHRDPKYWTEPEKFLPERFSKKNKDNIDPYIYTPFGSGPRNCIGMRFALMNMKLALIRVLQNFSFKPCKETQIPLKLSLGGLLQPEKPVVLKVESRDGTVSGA
Outline: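 Steps: enzyme/substrate mix dispensed; compound added, 10 min RT; NADPH regeneration solution added, 60 min RT; luciferin detection buffer stops reaction; 20 min later luminescence measured.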

C[N+]1(C)[C@@H]2CC(OC(=O)[C@@H](CO)c3ccccc3)C[C@@H]1[C@H]1O[C@H]12 (some centres undefined)
inactive: activity change, negative = inhibition [1] 0.541% [at 7.69 µM] | activity change, negative = inhibition [2] -22.8% [at 11.4 µM] | outcome [3] | Potency [4] > 46 µM | activity change, negative = inhibition [5] 0.144% [at 11.4 µM]

CC1(c2ccccc2)NCCN2C(=O)CSC21 (centres undefined)
inactive: activity change, negative = inhibition [1] 2.95% | activity change, negative = inhibition [6] -7.83% | outcome [3] | Potency [4] > 20.6 µM

C[C@H](N[C@@H](C)CCc1ccccc1)[C@H](O)c1ccc(O)cc1
inactive: activity change, negative = inhibition [1] 10.2% [at 38 µM] | outcome [3] | Potency [4] > 46 µM | Potency [7] > 46 µM | outcome [5] | outcome [8] | Potency [9] | outcome [12] | outcome [13] | outcome [14] | outcome [15] | outcome [16] | outcome [17]
active: Potency [2] 7.94 µM | Potency [10] 2 µM | Potency [11] 0.0089 µM [stimulated with 10 pM TNF alpha]

CCCCNC(=O)Nc1ccc(C(O)(C(=O)OCC)C(F)(F)F)cc1 (centres undefined)
inactive: activity change, negative = inhibition [1] -5.83% | activity change, negative = inhibition [6] 30% | outcome [3] | Potency [4] > 20.6 µM

C[C@@]12CC[C@H]3[C@@H](CCC4=CC(=O)CC[C@]43C)[C@H]1CCC2=O
inactive: activity change, negative = inhibition [1] 2.25% [at 38 µM] | Potency [2] | activity change, negative = inhibition [6] 9.12% [at 38 µM] | outcome [3] | outcome [5] | outcome [8] | Potency [18] | Potency [10] | Potency [19]

CCCCC1(CN2CCCC2=O)C(=O)NC(=O)NC1=O
inactive: activity change, negative = inhibition [1] 7.49% | activity change, negative = inhibition [6] -2.56% | outcome [3] | Potency [4] > 20.6 µM

CCN(CC)CCCC(C)N=C(c1ccccc1)c1c(O)n(C)c(=O)n(C)c1=O (centres undefined)
inactive: activity change, negative = inhibition [1] -17.7% | activity change, negative = inhibition [6] -29.5% | outcome [3] | Potency [4] > 20.6 µM

CCOC(=O)[C@]1(C#N)[C@@H]2C=CC(C(C)=O)=CN2[C@@H](C(N)=O)[C@@H]1c1ccsc1
inactive: activity change, negative = inhibition [1] -0.365% | activity change, negative = inhibition [6] -15.2% | outcome [3] | Potency [4] > 20.6 µM

COc1cccc(-n2c(O)c(C=NCCN3CCOCC3)c(=O)[nH]c2=O)c1
inactive: activity change, negative = inhibition [1] 0.139% | activity change, negative = inhibition [6] 11% | outcome [3] | Potency [4] > 20.6 µM

C=C(C)[C@@H]1CN[C@H](C(=O)O)[C@H]1CC(=O)O
inactive: activity change, negative = inhibition [1] 8.5% [at 38 µM] | Potency [2] | activity change, negative = inhibition [6] 0.349% [at 38 µM] | Potency [4] > 46 µM | outcome [8] | Potency [18] | Potency [10] | Potency [19]

COc1ccc2[nH]c3c(c2c1)CCN=C3C
active: Potency [2] 1.58 µM | Potency [10] 0.631 µM
inactive: activity change, negative = inhibition [1] -4.7% | outcome [3] | Potency [4] > 20.6 µM | outcome [8] | Potency [20]

— PubChem BioAssay (NCATS)
